Bioassay records: PubChem, The Scripps Research Institute Molecular Screening Center
An excerpt weighted towards active compounds, which were near 3.5% of everything screened.
GPR151 ag: activators of human GPR151. Q8TDV0. PathHunter beta-arrestin GPR151 cells, luminescence. activation, % at 11.2 µM. 650,000 tested, 1% active; in the data active = activation above about 4.9%
FBW7 act: activators of human E3 ligase FBW7; normalized activity (activation), % at 26.1 µM; AlphaScreen FBW7–phospho-cyclin E peptide binding, activator screen; 650,000 tested, 0.13% active; AID 1259310; Q969H0; in the data active = normalized activity above about 1.9%;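 note: purified mutant Fbw7 with reduced substrate affinity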
MITF primary: human MITF inhibition, primary screen; inhibition, % at 2.6 µM; AlphaScreen MITF homodimerization, bead proximity signal; O75030; AID 1259374; 650,000 tested, 0.91% active; in the data active = inhibition above about 50%
Target sequence (O75030 whole entry, looked up): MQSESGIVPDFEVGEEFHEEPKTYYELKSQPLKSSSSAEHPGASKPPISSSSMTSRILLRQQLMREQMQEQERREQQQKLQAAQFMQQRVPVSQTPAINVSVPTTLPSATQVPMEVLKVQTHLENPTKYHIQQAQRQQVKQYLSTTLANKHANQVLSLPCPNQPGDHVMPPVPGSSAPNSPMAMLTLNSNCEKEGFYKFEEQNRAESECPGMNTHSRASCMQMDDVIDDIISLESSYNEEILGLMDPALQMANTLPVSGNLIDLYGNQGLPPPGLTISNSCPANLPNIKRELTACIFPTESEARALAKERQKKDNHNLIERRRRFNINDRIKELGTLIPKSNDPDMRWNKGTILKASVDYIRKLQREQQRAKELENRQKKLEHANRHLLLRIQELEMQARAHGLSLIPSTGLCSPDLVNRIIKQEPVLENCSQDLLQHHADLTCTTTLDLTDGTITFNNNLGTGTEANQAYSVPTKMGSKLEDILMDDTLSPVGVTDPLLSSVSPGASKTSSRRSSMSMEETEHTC
TEAD-YAP block: TEAD-YAP interaction inhibition; inhibition, % at 9.12 µM; 640,000 tested, 1.4% active; HEK-TIYL cells, TEAD-Gal4/YAP UAS-luciferase luminescence; AID 1259422; in the data active = inhibition above about 32%
Large screens that a line does not name were inactive; ! = repeats disagree.

Cc1ccc(-c2cn3nc(C)c(C)nc3n2)cc1	TEAD-YAP block 46
OCCNc1nc(N2CCN(c3ccccn3)CC2)nc2c1ncn2-c1ccsc1	TEAD-YAP block 51
C[C@@H](O)[C@@H]1NC(=O)[C@H]2CN(C(=O)c3ccc4ccccc4c3)CCN2C1=O	none
COc1ccc(C2C3=C(Nc4ncnn42)c2ccccc2OC3c2cccs2)cc1 (configuration not stated)	none
Cc1cc(C(=O)COC(=O)c2cccnc2Cl)c(C)n1CC1CCCO1 (configuration not stated)	TEAD-YAP block 66
COC(=O)C(=O)Nc1nc2ccc(C(=O)c3ccccc3C(=O)OC(C)C)cc2[nH]1	TEAD-YAP block 52
Cc1nc(N2CCN(C)CC2)c2c(C)c(C(=O)Nc3ccc(F)c(Cl)c3)sc2n1	none
C#CCn1c(=NC(=O)C2COc3ccccc3O2)sc2cc(OC)c(OC)cc21 (configuration not stated)	TEAD-YAP block 34.7
NC(=O)c1c(NS(=O)(=O)c2ccc(F)cc2)sc2c1CCCC2	none
CCc1c(C(=O)N2CCN(c3cccc(OC)c3)CC2)[nH]c(C)c1C(C)=O	TEAD-YAP block 54
COCc1ccc([C@@H]2C[C@H]3CN(C4Cc5ccccc5C4)C(=O)[C@]34CCCN24)o1	none
COc1ccc(C(=O)CC(=O)C(=O)NCc2ccccc2Cl)cc1	none
O=C(CSc1nc2ccc(N3CCCCC3)cc2c(=O)n1Cc1ccccc1)c1ccc(Cl)c(Cl)c1	none
COc1ccc(NCc2ccc(O)c3ncccc23)cc1	MITF primary 73
CCOC(=O)c1c(NC(=O)C(C)Sc2nnc(CNC(=O)c3ccco3)n2-c2ccc(Br)cc2)sc2c1CCC2 (configuration not stated)	none
CCc1nnc(NC(=O)CSc2nnc(-c3ccc(OC)cc3)c(-c3ccc(OC)cc3)n2)s1	none
Cc1ccc2nc3sc(C(=O)Nc4ccc5c(c4)OCO5)c(N)c3cc2c1	none
COc1ccc(Nc2cc(C)nc(-n3nc(C)cc3C)n2)c(OC)c1	TEAD-YAP block 66
O=C(N/N=C/c1cc2c([nH]1)CCCC2)c1n[nH]c2c1CCC2	TEAD-YAP block 33
COc1ccc2nc3oc(C(=O)NCc4ccco4)cc3cc2c1	none
CN1CCN(C2=CC(=[N+]3CCCC3)CC(C)(C)C2)CC1	none
CC(C)(c1ccc(O)cc1)c1ccc(O)cc1	none
CCOC(=O)c1c(NC(=O)/C=C/C(=O)O)sc2c1CCCCC2	none
Cc1cc(C)c(NC(=O)Cn2cnc3ccccc32)c(C)c1	TEAD-YAP block 42
O=C(CCCCCn1c(SCc2ccccc2Cl)nc2ccccc2c1=O)N1CCOCC1	none
CC(C)CC1c2[nH]c3ccccc3c2CCN1C(=O)Cn1cncn1 (configuration not stated)	none
Cc1c(C(=O)OCC(C)C)[nH]c2c1C(=O)CC(c1ccco1)C2 (configuration not stated)	TEAD-YAP block 49
Cc1ccc(CNC(=O)C2CCN(C(=O)c3ccc(C)cc3)CC2)cc1	none
O=C(Cn1cc(/C=N/O)c2ccccc21)Nc1ccc(F)cc1	none
O=C(Nc1nc2ccccc2[nH]1)c1ccc(F)cc1	TEAD-YAP block 43
CC1(C)CC(=O)C2=C(C1)OC1=C(C(=O)CC(C)(C)C1)C2c1cccs1	none
CCCOc1ccccc1C1C2=C(CCCC2=O)N(C)C2=C1C(=O)CCC2	FBW7 act 3.0
O=c1c(C=NCCc2ccccn2)c(CSc2ccc(Cl)cc2)[nH]n1-c1nc2ccccc2s1	MITF primary 65.1
COc1ccccc1N1CC(C)Cn2c1nc1c2c(=O)n(Cc2ccc(C)cc2)c(=O)n1C (configuration not stated)	none
CC(=O)Nc1cc(Cl)ccc1OS(=O)(=O)c1ccc(Cl)cc1	none
Clc1ccc(C2=NN(c3cccc(Cl)c3)C(c3ccc(Br)cc3)C2)cc1 (configuration not stated)	none
COc1ccc([C@@H]2C[C@H]3CN(Cc4ccccc4OC)C(=O)[C@]34CCCN24)cc1O	none
Cc1nnc(SCC(=O)Nc2ccc3ccccc3c2)s1	FBW7 act 2.0
COc1ccc(-c2cnn3c(N4CCCCC4CCO)ccnc23)cc1OC (configuration not stated)	TEAD-YAP block 38
CN1C(=O)/C(=C/c2ccccc2O)NC1=S	none
COc1cc(-c2cnc3c(NC4CCC(O)CC4)nccn23)cc(OC)c1OC (configuration not stated)	none
COC(=O)c1cc(OC(=O)c2ccc3[nH]c(C)c(C)c3c2)cc(C(=O)OC)c1	none
NC1=NC(=O)/C(=C\c2ccc(OC(=O)c3ccccc3Cl)cc2)S1	none
CC(C)Cc1nnc2sc(NC(=O)C(C)C)nn12	none
C=CCN1C(=O)/C(=C/c2cc(C)n(-c3cccc(C(=O)O)c3C)c2C)C(=O)NC1=S	MITF primary 53.2
COc1ccc(-c2cc(O)cc(O)c2)cc1	TEAD-YAP block 34
CCS(=O)(=O)c1ncc(Cl)c(C(=O)Nc2cccc(C(F)(F)F)c2)n1	TEAD-YAP block 34
CCCCCCC(=O)Oc1ccc(-c2cnc3ccccc3n2)cc1	none
O=C(CCc1ccncc1)N1Cc2ccccc2OC(c2ccccc2)C1 (configuration not stated)	none
CCCC(=O)Nc1nnc(SCC(=O)N(C(C)C)C(C)C)s1	none
Cc1ccc(C(=O)N/C(=C\c2ccc(F)cc2)C(=O)NCCCn2ccnc2)cc1	none
Cc1ccn2cc(-c3ccccc3Cl)nc2c1	TEAD-YAP block 70.7
Cc1cc2c(cc1C)CN(c1cccc(C(=O)NN)c1)C2	TEAD-YAP block 38.4
COc1cccc(CNC(=O)C(=O)NCC2CCCN2S(=O)(=O)c2ccc(C)cc2)c1 (configuration not stated)	TEAD-YAP block 41
CN1CC[C@H](Oc2ccc(C(=O)Nc3ccc4[nH]ncc4c3)cn2)C1	none
c1ccc(Nc2nc(NC3CC3)c3ncn(-c4ccccc4)c3n2)cc1	TEAD-YAP block 47
COc1ccc(OC)c(CNc2ncc(-c3cccc(Cl)c3)n2C)c1	TEAD-YAP block 45
CCCCN(CCCC)C(=O)Cc1cccs1	TEAD-YAP block 44
COc1ccc(OCC(O)CNCCC(C)C)c(C(C)(C)C)c1 (configuration not stated)	none
CCN(CCO)c1ccc(NC(=S)Nc2ccccc2F)cc1	TEAD-YAP block 66.0
CCc1ccccc1NC(=O)CCC(=O)OCC(=O)c1ccc([N+](=O)[O-])cc1	none
c1ccc(CCNc2nccn3c(-c4ccoc4)cnc23)nc1	none
Clc1ccc(CCNc2ncccn2)cc1	none
C=C(C)CCC(C)N1CCC(Oc2cccc(C(=O)NCCOC)c2)CC1 (configuration not stated)	none
COc1cc(C(=O)NC2CCCCCCC2)cc(OC)c1OC	none
Cc1ccc2nc(C3C(=O)c4ccccc4C3=O)ccc2c1	TEAD-YAP block 54
CCCCN1C(=O)c2cccc3c(N)ccc(c23)C1=O	none
CCCOC(=O)C1=C(C)N(CC)C(=O)NC1c1ccccc1[N+](=O)[O-] (configuration not stated)	FBW7 act 2.5
Cc1ccc(NC(=O)CCN2CCC(C)CC2)cc1	FBW7 act 2.3
O=c1[nH]c(N2CCOCC2)nc2c1CCN(Cc1ccccc1F)C2	none
